This is a sample that favours compounds with a hit; in the whole collection about 18% have one here.
TGFb SMAD3 inh: TGF-b pathway inhibition; HepG2 CAGA-GFP TGF-b/SMAD3 reporter, GFP fluorescence, 18 h; TGF-beta stimulated, 500 pg/mL final; Potency, µM (doses to about 46.1 µM), without a hit: at the highest dose activity, negative = inhibition, hits mostly inhibitors; hit rate 1.2% among 410,000; AID 588855; note: potency is the fitted concentration of half-maximal effect; % is set by controls: 0 for no effect and ±100 for the full control effect; nearly all actives have a fitted effect of over 65% in size
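Per well, imaged GFP fluorescence of HEPG2 CAGA-GFP cells gives the signal; cells get compound, then TGF-beta (500 pg/mL final), 18 h at 37 degrees C; %Activity versus -TGF-beta and +DMSO controls.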
HepG2 viability: kills HepG2 cells in TGF-b inhibitor counter-screen. AID 588856. hit rate 0.76% among 410,000. Potency, µM (series often up to 46.1 µM), without a hit: at the highest dose activity change, negative = cytotoxicity, actives largely listed as cytotoxic. HepG2 CAGA-GFP viability, ATP luminescence, 18 h; note: potency is the fitted concentration of half-maximal effect
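HepG2 CAGA-GFP cells (1000/well, DMEM with 1% FBS) received compound, then TGF-beta at 500 pg/mL final, and were incubated 18 hours at 37 degrees C. Viability was read by CellTiter-Glo luminescence. Media-only wells were set as complete cell-killing and DMSO as no toxicity.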
DT40 TDP1 no CPT: qHTS for Inhibitors of human tyrosyl-DNA phosphodiesterase 1 (TDP1): qHTS in cells in absence of CPT | DT40 Tdp1-/- hTDP1 cells, no CPT, ATP luminescence, 48 h | hit rate 15% among 420,000 | Potency, µM (series often up to 46.2 µM), for the others: at the highest dose activity change, negative = growth inhibition, actives largely listed as inhibitors; note: potency is the fitted concentration of half-maximal effect; % is set by controls: 0 for no effect and ±100 for the full control effect; nearly all actives have a fitted effect of over 55% in size
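Growth kinetics read by CellTiter-Glo luminescence after ≥48 hr at 37 °C. Cells: DT40 Tdp1-/- stably carrying human TDP1, 400 per well, compound exposure in the absence of CPT (DMSO vehicle).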
TDP1 cell CPT: DT40-hTDP1 cell growth loss with CPT. chicken DT40 Tdp1-/-;hTDP1 cells + 20 nM CPT, ATP luminescence, 48 h. AID 686979. Potency, µM (doses to about 46.2 µM), without a hit: at the top dose activity change, negative = growth inhibition, actives largely listed as inhibitors. hit rate 12% among 420,000; note: potency is the fitted concentration of half-maximal effect; % is set by controls: 0 for no effect and ±100 for the full control effect; nearly all actives have a fitted effect of over 55% in size
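Cell growth measured by CellTiter-Glo luminescence after a minimum 48 h, 37 C compound exposure with 20 nM CPT in Tdp1-knockout DT40 cells stably expressing hTDP1, seeded 400/well; qHTS titration format.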
TDP1 block: TDP1 (human) enzyme inhibition | recombinant TDP1, AlphaScreen DNA substrate cleavage | Potency, µM (highest dose often 130 µM), for the others: top-dose activity change, negative = inhibition, actives largely listed as inhibitors | hit rate 0.28% among 350,000 | AID 485290; note: potency is the fitted concentration of half-maximal effect; % is set by controls: 0 for no effect and ±100 for the full control effect; nearly all actives have a fitted effect of over 40% in size
Target sequence (Q9NUW8 whole entry, looked up): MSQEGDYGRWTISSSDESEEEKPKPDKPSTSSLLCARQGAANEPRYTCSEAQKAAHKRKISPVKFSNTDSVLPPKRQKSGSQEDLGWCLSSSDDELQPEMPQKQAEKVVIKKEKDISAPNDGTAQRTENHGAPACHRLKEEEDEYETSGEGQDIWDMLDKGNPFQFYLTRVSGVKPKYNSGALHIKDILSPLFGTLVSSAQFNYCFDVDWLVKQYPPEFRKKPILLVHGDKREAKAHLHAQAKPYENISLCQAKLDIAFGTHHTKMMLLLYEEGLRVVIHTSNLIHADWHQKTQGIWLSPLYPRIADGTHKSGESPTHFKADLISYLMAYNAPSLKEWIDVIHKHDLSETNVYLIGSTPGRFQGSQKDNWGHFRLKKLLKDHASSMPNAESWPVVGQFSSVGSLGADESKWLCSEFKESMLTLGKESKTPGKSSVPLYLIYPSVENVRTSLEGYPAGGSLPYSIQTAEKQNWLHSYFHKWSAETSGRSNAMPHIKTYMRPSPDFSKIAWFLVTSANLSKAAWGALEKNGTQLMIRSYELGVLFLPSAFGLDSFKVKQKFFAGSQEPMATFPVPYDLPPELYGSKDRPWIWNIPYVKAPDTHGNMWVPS
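Enzyme-compound mixtures sat 15 min at room temperature, followed by a 5 min reaction with 15 nM final substrate and 10 min with AlphaScreen beads. Recombinant human Tdp1 was used at 1 nM final.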
IL1B secr inh: inflammasome signaling inhibition, IL-1 beta readout | hit rate 4.7% among 360,000 | AID 743279 | THP-1 LPS/ATP IL-1B secretion, AlphaLISA, 16 h; stronger effect = lower value | activity change, % at 57.5 µM; in the data active = activity change below about -50%; inconclusive = mostly about -30% to -49%; note: % is set by controls: 0 for no effect and ±100 for the full control effect
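THP-1 cells pretreated 1 hr with compounds (up to 57.5 uM final), then stimulated with LPS (250 ng/mL final) plus ATP (1.25 mM final); secreted IL-1B measured by AlphaLISA after 16 hr, decreased signal indicating inhibition.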
An asterisk follows results filed as active; ? = inconclusive; nt = no result shown; [ ] = remark or other dose. Unless noted, calls come from the whole dose curve; as a rule, active = well fitted curve in the direction sought with a large enough effect; inconclusive = small, poorly fitted or top-dose-only effect, or another doubt; inactive = no such curve, though single readings can be large; an effect the other way counts as inactive or inconclusive.

SMILES | TGFb SMAD3 inh | HepG2 viability | DT40 TDP1 no CPT | TDP1 cell CPT | TDP1 block | IL1B secr inh
Cc1ccc2c(CC(=O)NCc3ccco3)coc2c1C | 0% | 5% | 12µM* | 13µM* | 6% | 60
O=C(O)CCN1C(=O)c2ccc(NC(=O)COc3ccccc3)cc2C1=O | 3% | 12% | 5% | 0% | 2% | 1
O=C(c1cc(-c2ccco2)nn1-c1cccc(Cl)c1)N1CCCCC1 | 0% | 0% | 16µM* | 16µM* | -11% | 0
CC(NC(=O)CCSCc1ccccc1F)c1ccccc1 (centres undefined) | -4% | -8% | ? | 2% | 3% | -13
Cc1ccc(S(=O)(=O)N2CC=C(C(=O)NC3CC3)CC2)cc1 | -16% | 5% | ? | ? | nt | -5
O=C(Cn1cc(C(=O)c2ccco2)c2ccccc21)Nc1ccccc1Cl | -2% | -24% | -21% | -8% | 1% | nt
CCNC(=O)Nc1ccc2c(c1)c(=O)n(C)n2Cc1ccc(Cl)cc1 | 23% | 11% | -18% | -22% | nt | 14
NNc1ccc(Cl)nn1 | ? | -42% | 4% | 7% | 0% | 72
COc1ccc(NC(=O)CSc2nc3c(c(-c4cccs4)c2C#N)CN(C)CC3)cc1OC | 9% | -76% | ? | 29µM* | 5% | ?
O=C(Nc1ccc(Cl)c(C(F)(F)F)c1)[C@@H]1CC=C[C@@H]2CCN(C3CCCCC3)C(=O)[C@@H]21 | 0% | -2% | 16µM* | ? | nt | 30
CC(=O)Nc1cccc2cccnc12 | -7% | 5% | nt | nt | 0% | nt
FC(F)(F)c1ccc(/C=N/NC(=S)NC2CCCCC2)cc1 | -20% | 6% | 5.8µM* | ? | 8% | 2
Cc1ccc(-c2cnc(C3CC3)o2)cc1S(=O)(=O)Nc1ccccc1 | -27% | 2% | 4.6µM* | 4.6µM* | 2% | 29
Cc1cccc(-c2nnc(NC(=O)c3ccc(Cl)cc3)o2)c1 | ? | 0% | 10µM* | 12µM* | 11% | 66
CC(Sc1ccc(Cl)cc1)C(=O)NCc1ccc2c(c1)OCO2 (centres undefined) | ? | -4% | -21% | -24% | 5% | -3
CCCCN1C(=O)C(CC(=O)NC(c2ccccc2)c2ccccc2)CC(C(=O)N(C(C)C)C(C)C)=C1C (centres undefined) | ? | -39% | 21µM* | 23µM* | nt | -29
CCCCCn1cnc2c(sc3nc4c(cc32)CSC(C)(C)C4)c1=O | -3% | -13% | 10µM* | ? | -2% | 9
Cc1ccc(NC(=O)C2CCN(S(=O)(=O)c3ccc4[nH]c(=O)ccc4c3)CC2)cc1C | -29% | -24% | -18% | 2% | 3% | nt
CSCCC(NC(=O)c1ccccc1)C(=O)N/N=C(\C)c1ccccc1 (centres undefined) | ? | -1% | 2% | -19% | 5% | 0
COc1cc2c(cc1OC)C(c1cccs1)N(C(=O)c1ccncc1)CC2 (centres undefined) | 5% | 1% | ? | 13µM* | 6% | 0
CCCCNC(=O)[C@@H]1CC=C[C@@H]2CCN(C3CCCCC3)C(=O)[C@@H]21 | -28% | -36% | ? | ? | nt | nt
CC(C)C[C@@H]1NC(=O)[C@H](Cc2ccccc2)N(C)C(=O)[C@H](C)NC(=O)c2ccccc2NC(=O)[C@H](Cc2ccc(O)cc2)N(C)C1=O | -9% | -19% | 15µM* | 16µM* | nt | -5
COc1ccc(NC(=O)COc2cccc3c2OC(C)(C)C3)c(OC)c1 | -8% | -2% | 16µM* | ? | -1% | 8
O=C(NCCOc1ccccc1)O[C@@H]1C(=O)c2cc(Br)ccc2O[C@H]1c1ccc2c(c1)OCO2 | nt | nt | nt | nt | 8% | nt
COc1ccc(-c2noc(CCC(=O)N3CCN(c4ccc(F)cc4)CC3)n2)cc1 | 2% | -4% | -15% | -27% | 1%[56.1 µM] | 23
SMILES | TGFb SMAD3 inh | HepG2 viability | DT40 TDP1 no CPT | TDP1 cell CPT | TDP1 block | IL1B secr inh
COCCCn1c(C(=O)Nc2ccc3c(c2)OCO3)cc2c(=O)n3cccc(C)c3nc21 | -3% | -4% | 12µM* | ? | nt | -3
Cc1ccc(S(=O)(=O)/N=C2/NC(=O)/C(=C\c3ccccc3)S2)cc1 | ? | -37% | ? | ? | 4% | -20
O=C(CCc1ccccc1)NNC(=S)NC(=O)c1ccccc1 | ? | -5% | 15µM* | 7.3µM* | 9% | 0
CCOc1ccc(-c2nnc3ccc(SCC(=O)N4CCCCC4)nn23)cc1 | -26% | -34% | -26% | -7% | 3% | -1
COc1ccc(CCN2C(=O)CC(N3CCOCC3)C2=O)cc1OC (centres undefined) | 1% | 5% | 4% | 60% | -2% | 40
Cn1c(N=Nc2ccccc2)nc2ccccc21 | -7% | 7.1µM* | 7.3µM* | 8.2µM* | 5% | 0
Cc1nc(C(=O)NNC(=O)c2ccc(C(F)(F)F)cc2)cs1 | -12% | -36% | 21µM* | ? | nt | 55
CC(C)(C)c1cc(CCC(=O)NNC(=O)c2ccco2)cc(C(C)(C)C)c1O | -8% | -6% | ? | -8% | 3% | 19
Cc1ccc(CN2C(=O)C(CC(C)C)Nc3ncnc(N4CCN(c5ccccn5)CC4)c32)cc1 (centres undefined) | ? | -24% | 18µM* | ? | nt | -56*
O=C(CCc1ccccc1O)N/N=C/c1ccc(Sc2cccc3cccnc23)o1 | 14µM* | -59% | ? | ? | 6% | -29
COC(=O)C1=CN(c2ccc(F)cc2)C(N)=C(C#N)C1c1cccc(OC)c1OC (centres undefined) | nt | nt | ? | ? | nt | -18
O=C(CSc1nc2ccccc2s1)NCCCN1CCOCC1 | ? | 11% | 9% | 4% | 1% | 21
CN(C)CCCN(C(=O)c1ccc(S(=O)(=O)N2CCCC2)cc1)c1nc2ccc(Br)cc2s1 | ? | -97% | 21µM* | 23µM* | 7% | -52*
N#CC(Cc1ccc(O)c(O)c1)C(=O)N1CCc2ccccc21 (centres undefined) | nt | nt | nt | nt | 18%[56.1 µM] | nt
CCN(CC)CCCNC(=S)N1CCN(c2nc(-c3ccc(F)cc3)cs2)CC1 | ? | -37% | 6.5µM* | 15µM* | nt | -58*
O=C(NC1CCS(=O)(=O)C1)c1ccc(Br)s1 (centres undefined) | 14% | -10% | 11% | -4% | 100µM* | 10
COC(=O)CCC(=O)N1CCC(Oc2cccc(C(=O)NCc3ccccn3)c2)CC1 | 4% | 5% | -12% | -22% | nt | 26

High-throughput results (PubChem BioAssay)
